Measured values reported in PubChem BioAssay (Tox21).
Inconclusive results are not listed. Activity calls are given as the source filed them. Unless noted, calls come from the whole dose curve; as a rule, active = well fitted curve in the direction sought with a large enough effect in the repeat runs; inconclusive = weak or mixed curves; inactive = no such curve, though single readings can be large; an effect the other way counts as inactive or inconclusive.

How the values were obtained:
[1] = qHTS assay to identify small molecule agonists of the peroxisome proliferator-activated receptor delta (PPARd) signaling pathway - cell viability counter screen (AID 743211); note: nearly all actives have a fitted effect of over 55% in size
Method in brief: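 HEK293H PPARd-bla, 3000 cells/well; 5 h preincubation 37C/5% CO2; cpd in DMSO, 17 h 37C; B/G FRET substrate 2 h RT; CellTiter-Glo 30 min RT, luminescence.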

[2] = qHTS assay to identify small molecule antagonists of the peroxisome proliferator-activated receptor delta (PPARd) signaling pathway - cell viability counter screen (AID 743213); note: nearly all actives have a fitted effect of over 50% in size
Method in brief: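 In this counter screen, HEK293H cells carrying a UAS-beta-lactamase reporter are co-treated with test compounds and 300 nM L165041 (final) for 17 h at 37 C; cell viability is quantified by CellTiter-Glo luminescence.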

[3] = qHTS assay to identify small molecule agonists of the farnesoid-X-receptor (FXR) signaling pathway - cell viability counter screen (AID 743218); note: nearly all actives have a fitted effect of over 45% in size
Method in brief: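 Same-well cytotoxicity check on FXR-UAS-bla HEK 293T cells: 5 h attachment, 16 h compound at 37 C, CellTiter-Glo luminescence read at room temperature after 30 min.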

[4] = qHTS assay to identify small molecule antagonists of the farnesoid-X-receptor (FXR) signaling pathway - cell viability counter screen (AID 743221; active = well fitted cell-killing curve with a large enough effect in the repeat runs, not every such curve was filed as active; note: nearly all actives have a fitted effect of over 50% in size)
Method in brief: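 Luminescence from CellTiter-Glo measures cytotoxicity in GeneBLAzer FXR-UAS-bla HEK 293T cells. Cells were exposed to compounds with 50 uM chenodeoxycholic acid (final) for 16 h at 37 C, in wells also used for the reporter readout.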

[5] = target: Vitamin D3 receptor (Homo sapiens) (UniProt P11473); test: qHTS assay to identify small molecule agonists of the vitamin D receptor (VDR) signaling pathway (AID 743222; calls by dose curve)
Sequence of Vitamin D3 receptor (Homo sapiens) (P11473 whole entry, looked up): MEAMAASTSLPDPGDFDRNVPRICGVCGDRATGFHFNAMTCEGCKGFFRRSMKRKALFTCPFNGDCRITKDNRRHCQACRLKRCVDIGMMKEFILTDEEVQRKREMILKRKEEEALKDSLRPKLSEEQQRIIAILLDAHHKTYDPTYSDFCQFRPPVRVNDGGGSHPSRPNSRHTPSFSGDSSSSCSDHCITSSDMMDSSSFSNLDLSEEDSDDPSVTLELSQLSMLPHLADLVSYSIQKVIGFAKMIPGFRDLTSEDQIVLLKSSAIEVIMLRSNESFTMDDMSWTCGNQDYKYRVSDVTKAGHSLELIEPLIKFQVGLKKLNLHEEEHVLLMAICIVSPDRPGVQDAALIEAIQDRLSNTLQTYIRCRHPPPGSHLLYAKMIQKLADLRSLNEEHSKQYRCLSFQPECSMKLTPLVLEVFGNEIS
Method in brief: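 Using LiveBLAzer B/G FRET detection, agonism was scored in VDR-bla cells exposed overnight (16 h, 37C) to DMSO-dissolved compounds; substrate incubation was 2 h at room temperature.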

[6] = target: Vitamin D3 receptor (Homo sapiens) (UniProt P11473); test: qHTS assay to identify small molecule antagonists of the vitamin D receptor (VDR) signaling pathway (AID 743223; active = well fitted inhibition curve with a large enough effect in the signal ratio in the repeat runs, not every such curve was filed as active; the % refers to the signal ratio)
Method in brief: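 Antagonist mode uses 1alpha,25-dihydroxyvitamin D3 at 3 nM final as stimulus. VDR-bla cells receive compounds in DMSO, incubate 16 h at 37C, then a beta-lactamase FRET substrate for 2 h at room temperature before fluorescence measurement.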

[7] = qHTS assay to identify small molecule agonists of the vitamin D receptor (VDR) signaling pathway - cell viability counter screen (AID 743224); note: series mostly up to about 63 µM; nearly all actives have a fitted effect of over 50% in size
Method in brief: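 Counter screen for cytotoxicity: VDR-bla cells at 2,000 cells/well, 16 h compound exposure, then CellTiter-Glo luminescence after the beta-lactamase measurement.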

[8] = qHTS assay to identify small molecule antagonists of the vitamin D receptor (VDR) signaling pathway - cell viability counter screen (AID 743225); note: nearly all actives have a fitted effect of over 50% in size
Method in brief: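 Read-out: CellTiter-Glo luminescence measured 30 min after reagent addition at room temperature. Cells were VDR-bla HEK 293T exposed 16 h at 37C, 5% CO2, to compound with 3 nM final calcitriol agonist.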

[9] = qHTS assay to identify small molecule agonists of the NFkB signaling pathway (AID 1159509; active = well fitted curve in the direction sought with a large enough effect in the signal ratio in the repeat runs, not every such curve was filed as active; the % refers to the signal ratio; note: series mostly up to about 61 µM)
Method in brief: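 Readout: FRET fluorescence, 405 nm excitation, 460/530 nm emission; beta-lactamase expression disrupts FRET. Cells: ME-180 stably carrying NF-kB-driven bla reporter. Compound exposure 5 hr, 37 C, 5% CO2.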

[10] = qHTS assay to identify small molecule agonists of the NFkB signaling pathway - cell viability counter screen (AID 1159515; calls by dose curve; note: series mostly up to about 61 µM; nearly all actives have a fitted effect of over 55% in size)
Method in brief: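 Counter screen run alongside the NFkB-bla agonist assay: ME-180 reporter cells exposed to compounds for 5 hr, then lysed with CellTiter-Glo in the same wells. Luminescence, read after 30 min, reflects viable cells.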

[11] = qHTS assay to identify small molecule agonists of the endoplasmic reticulum stress response signaling pathway (AID 1159516; active = well fitted activation curve with a large enough effect in the signal ratio in the repeat runs, not every such curve was filed as active; the % refers to the signal ratio)
Method in brief: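 For this screen, HeLa cells stably carrying beta-lactamase under the ER stress response element received test compounds, positive controls or DMSO for 5 hr at 37 C; B/G FRET substrate was then added and dual-wavelength emission recorded.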

[12] = qHTS assay to identify small molecule agonists of the endoplasmic reticulum stress response signaling pathway - cell viability counter screen (AID 1159517; calls by dose curve)
Method in brief: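 After overnight attachment, ESRE-bla HeLa cells were treated with Tox21 library compounds for 5 hr. CellTiter-Glo luminescence, read 30 min post-addition at room temperature, reported viability.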

[13] = qHTS assay to identify small molecule antagonists of the retinoid-related orphan receptor gamma (ROR-gamma) signaling pathway - cell viability counter screen (AID 1159520); note: nearly all actives have a fitted effect of over 50% in size
Method in brief: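 Cytotoxicity was read from cellular ATP (CellTiter-Glo luminescence) after 16 hr at 37 C with 1 uM doxycycline induction. The inducer was added 2 hr after compound transfer to Tet-on ROR gamma CHO cells.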

[14] = target: Nuclear receptor ROR-gamma (Homo sapiens) (UniProt P51449); test: qHTS assay to identify small molecule antagonists of the retinoid-related orphan receptor gamma (ROR-gamma) signaling pathway (AID 1159521)
Method in brief: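 CHO Tet-on RORγ, RORE-luc reporter. Cpd 2 h pre-incubation, then dox hyclate 1 uM final, 16 h, 37 C/5% CO2. ONE-Glo luminescence; decrease = antagonist.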

[15] = qHTS assay to identify small molecule agonists of the AP-1 signaling pathway - cell viability counter screen (AID 1159525; calls by dose curve; note: nearly all actives have a fitted effect of over 55% in size)
Method in brief: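 Intracellular ATP by Cell Titer Glo luminescence (30 min, RT) in the same ME-180 AP-1-bla wells after the 5 h compound exposure at 37 °C. Normalised to tetra n-octyl ammonium bromide and DMSO controls.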

[16] = qHTS assay to identify small molecule agonists of the AP-1 signaling pathway (AID 1159526; calls by dose curve)
[17] = target: Peroxisome proliferator-activated receptor delta (Homo sapiens) (UniProt Q03181); test: qHTS assay to identify small molecule agonists of the peroxisome proliferator-activated receptor delta (PPARd) signaling pathway (AID 743212; calls by dose curve;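 note: HEK293H cells with PPARd UAS beta-lactamase reporter GeneBLAzer system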)
Sequence of Peroxisome proliferator-activated receptor delta (Homo sapiens) (Q03181 whole entry, looked up): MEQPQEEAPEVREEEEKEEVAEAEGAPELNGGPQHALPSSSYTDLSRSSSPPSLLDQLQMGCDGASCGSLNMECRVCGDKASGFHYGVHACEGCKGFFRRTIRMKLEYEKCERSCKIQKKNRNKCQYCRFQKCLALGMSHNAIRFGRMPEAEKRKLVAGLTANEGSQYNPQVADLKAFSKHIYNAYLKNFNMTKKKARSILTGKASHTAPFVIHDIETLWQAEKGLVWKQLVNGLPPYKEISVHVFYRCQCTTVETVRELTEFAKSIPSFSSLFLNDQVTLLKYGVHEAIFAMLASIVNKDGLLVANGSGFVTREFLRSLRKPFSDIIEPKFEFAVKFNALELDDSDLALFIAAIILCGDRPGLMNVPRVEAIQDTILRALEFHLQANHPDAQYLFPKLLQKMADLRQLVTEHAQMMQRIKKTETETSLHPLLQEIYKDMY
Method in brief: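 Steps: seed PPARd-bla HEK293H cells; incubate 5 h, 37 C, 5% CO2; add compounds in DMSO; incubate, 37 C; add LiveBLAzer B/G FRET substrate; hold 2 h at room temperature; measure fluorescence.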

[18] = target: Peroxisome proliferator-activated receptor delta (Homo sapiens) (UniProt Q03181); test: qHTS assay to identify small molecule antagonists of the peroxisome proliferator-activated receptor delta (PPARd) signaling pathway (AID 743215; active = well fitted inhibition curve with a large enough effect in the signal ratio in the repeat runs, not every such curve was filed as active; the % refers to the signal ratio;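 note: cells stimulated with agonist L165041 at 300 nM final during compound exposure; series mostly up to about 62 µM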)
Method in brief: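 Screen format: qHTS, antagonist mode. HEK293H PPARd-bla cells received compound and 300 nM L165041 (final), 17 h, 37 C. Beta-lactamase detected via FRET substrate fluorescence, 2 h, room temperature.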

[19] = target: Bile acid receptor (Homo sapiens) (UniProt Q96RI1); test: qHTS assay to identify small molecule antagonists of the farnesoid-X-receptor (FXR) signaling pathway (AID 743217; active = well fitted inhibition curve with a large enough effect in the signal ratio in the repeat runs, not every such curve was filed as active; the % refers to the signal ratio)
Sequence of Bile acid receptor (Homo sapiens) (Q96RI1 whole entry, looked up): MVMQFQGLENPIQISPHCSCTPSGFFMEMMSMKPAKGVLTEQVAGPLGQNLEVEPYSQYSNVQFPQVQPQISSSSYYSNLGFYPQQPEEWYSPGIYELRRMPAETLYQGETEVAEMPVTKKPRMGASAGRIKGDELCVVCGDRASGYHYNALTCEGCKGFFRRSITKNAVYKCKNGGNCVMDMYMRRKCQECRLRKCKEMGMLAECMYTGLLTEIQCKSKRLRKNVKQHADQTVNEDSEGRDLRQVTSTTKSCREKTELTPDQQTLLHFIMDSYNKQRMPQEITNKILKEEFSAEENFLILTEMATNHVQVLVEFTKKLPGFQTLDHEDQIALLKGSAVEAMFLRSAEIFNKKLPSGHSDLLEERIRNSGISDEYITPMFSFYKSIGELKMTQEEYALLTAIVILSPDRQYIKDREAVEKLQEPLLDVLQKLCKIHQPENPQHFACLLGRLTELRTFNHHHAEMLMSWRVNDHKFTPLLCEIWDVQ
Method in brief: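 Quantitative HTS, beta-lactamase reporter format: FXR-UAS-bla HEK 293T cells co-treated 16 h at 37 °C with compounds and 50 uM final chenodeoxycholic acid, then read by B/G FRET fluorescence.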

[20] = target: Bile acid receptor (Homo sapiens) (UniProt Q96RI1); test: qHTS assay to identify small molecule agonists of the farnesoid-X-receptor (FXR) signaling pathway (AID 743220; active = well fitted activation curve with a large enough effect in the signal ratio in the repeat runs, not every such curve was filed as active; the % refers to the signal ratio)
Method in brief: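 FXR-UAS-bla HEK 293T cells carrying a UAS-driven beta-lactamase reporter were plated for 5 h at 37C/5% CO2, then exposed to DMSO-dissolved Tox21 10K compounds for 16 h at 37C. A LiveBLAzer B/G FRET substrate was loaded for 2 h at room temperature before fluorescence reading.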

Measured: Potency

O=P(O)(O)OP(=O)(O)O
not listed: [17] | [18] | [19] | [20]
inactive: all other assays above

COc1ccc(OC)c(Cl)c1
not listed: [5] | [6] | [15] | [19] | [20]
inactive: all other assays above

Cc1cc(C(C)(C)C)c(O)c(C)c1CC1=NCCN1
not listed: [1] | [5] | [6] | [7] | [18] | [19] | [20]
inactive: all other assays above

O=S(=O)(O)CCN1CCN(CCO)CC1
not listed: [4] | [17] | [18]
inactive: all other assays above

CC(=O)NCc1c(I)c(NC(C)=O)c(I)c(C(=O)O)c1I
not listed: [2] | [6] | [7] | [17] | [18] | [19] | [20]
inactive: all other assays above

O=C1O[C@@H]2[C@@H](O)[C@H](O)O[C@@H]2[C@H]1O
not listed: [2] | [8] | [17] | [18]
inactive: all other assays above

CC/C=C\CC1=C(C)CCC1=O
not listed: [8] | [17] | [18] | [19] | [20]
inactive: all other assays above

CCCCCCCCCCCCCC
not listed: [17] | [18] | [19] | [20]
inactive: all other assays above
